Data reported in PubChem BioAssay.
Activity calls are given as the source filed them.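 How the source made its calls, unless noted: active means aptamer binding inhibition above 30%, about 3 SD of noise from non-fluorescent compounds; inactive means inhibition at or below 30%.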

Key:
[1] = inhibitors of CD8+ T cell-vesicle binding, pilot screen, LFA-1/ICAM-1 modulator project, MLPCN validation set, flow cytometry (AID 2523;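 active means response below a set limit, under 55% cells CD8-positive and vesicle-bound, and CD8 cells' 90th-percentile brightness under 279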;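 on vesicle binding response: mean PE anti-B7-1 fluorescence of CD8+ cells relative to row control; 100% = QL9-loaded vesicles with DMSO vehicle in the same plate row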); conditions: 2C mouse CD8+ T cells, at 7 µM, stronger effect = lower value; double positive events: measured here: CD8+/vesicle+ event percentage
[2] = biological target: Integrin beta-1 (Homo sapiens) + Integrin alpha-4 (Homo sapiens) (UniProt P13612+P05556); assay: inhibition of HUTS-21 binding to VLA-4, pilot screen, VLA-4 allosteric modulator project, U937 cells, HUTS-21 mAb, flow cytometry, validation set (AID 2674;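 active means inhibition above 50%, about 3 SD of the validation set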;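 further: antibody binding induced by the VLA-4 ligand LDV present at three times its Kd; 0% = LDV ligand with antibody and no compound and 100% = antibody without LDV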); conditions: HUTS-21 LIBS mAb binding, at 6.7 µM, stronger effect = higher value, binding induced by LDV ligand
[3] = superoxide lowering in aged yeast cells, pilot screen, validation compound set (AID 2706;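 active means superoxide response below 65% of plate, a cut near 3 SD across the whole screen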;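 further: yeast exposed to compound for one week at 30 degrees C before staining; 100% = mean of all compound wells on the same plate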); conditions: S. cerevisiae aging, superoxide DHE fluorescence; at 10 µM, stronger effect = lower value
[4] = biological target: Beta-adrenergic receptor kinase 1 (Homo sapiens) (UniProt P25098); assay: GRK2 binders displacing RNA aptamer, biochemical, validation, human GRK2, bead flow cytometry (AID 488806); conditions: bead-bound GRK2, FAM-aptamer displacement, at 10 µM, stronger effect = higher value
[5] = biological target: AP-2 complex subunit beta (Homo sapiens) (UniProt P63010); assay: inhibitors of arrestin peptide binding to AP2, pilot screen, biochemical, validation set, GST-AP2 beads, flow cytometry (AID 504541;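 active means inhibition above 54%, about 3 SD of non-fluorescent compounds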;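 further: AP2 carries R879A mutation and is captured from E. coli lysate; bead-bound FITC arrestin peptide fluorescence measuring arrestin peptide binding to AP2; 0% = DMSO wells and 100% = excess unlabeled arrestin peptide control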); conditions: FITC arrestin peptide, at 10 µM, stronger effect = higher value, AP2 beta2 appendage fragment, R879A mutant
[6] = yeast V-ATPase proton transport modulators, S. cerevisiae, pHLuorin, HTS validation (AID 504600; in the data active means response above about 15%;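 further: plate controls were DMSO for no effect and reference compound for full effect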); conditions: S. cerevisiae pHLuorin cytosolic pH, at 10 µM, stronger effect = higher value
[7] = tested on: anti-desmoglein-3 scFv antibody binding to human DSG3; assay: inhibitors of anti-DSG3 scFv binding to DSG3, pilot screen, biochemical, validation compound set, bead-based, flow cytometry (AID 588368;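 active means binding below the plate cutoff, the plate median minus 3 SD, with a reading above zero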;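 further: signal is the median channel fluorescence of bead-bound GFP antibody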); conditions: Protein G beads, DSG3-Fc, scFv-GFP binding, at 10 µM, stronger effect = lower value
[8] = inhibitors of fungal efflux pumps CDR1, CDR2, MDR1, pilot screen, validation compound set, multiplex, phenotypic (AID 588506;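 active means efflux inhibition above 0.42, the validation set average plus 4 SD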;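 further: Nile Red retained in cells so higher fluorescence means more efflux inhibition; 0 = negative control wells and 1 = enniatin B 25 µM full block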); conditions: S. cerevisiae pump-expressing triplex, Nile Red efflux flow cytometry; at 10 µM; stronger effect = higher value; the pumps come from Candida albicans
[9] = biological target: ATP-binding cassette sub-family B member 6 (Homo sapiens) (UniProt Q9NP58); assay: ABCB6 transporter inhibitors, pilot screen, K562-ABCB6 cells, flow cytometry, validation set (AID 588550;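 active means inhibition above the screen-wide mean plus 3 SD, about 51%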;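 further: 0% = DMSO wells and 100% = benzethonium chloride 70 µM positive control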); conditions: K562-ABCB6 porphyrin accumulation, 1 h, at 10 µM, stronger effect = higher value
[10] = promoters of myeloid differentiation in arrested cells, primary screen, cell-based, GFP/MAC1 double positive, flow cytometry, validation set (AID 588685;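 active means differentiation response of at least 50%, scaled between solvent and reference control, from cells with both markers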;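 further: compound exposure lasts four days before antibody staining and flow analysis; 0% = DMSO wells and 100% = 5 µM fulvestrant positive control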); conditions: ER-HoxA9 marrow cells, stronger effect = higher value, normalized: vehicle 0, fulvestrant 100

Integrin beta-1 (Homo sapiens) + Integrin alpha-4 (Homo sapiens), sequence (P05556 whole entry, looked up): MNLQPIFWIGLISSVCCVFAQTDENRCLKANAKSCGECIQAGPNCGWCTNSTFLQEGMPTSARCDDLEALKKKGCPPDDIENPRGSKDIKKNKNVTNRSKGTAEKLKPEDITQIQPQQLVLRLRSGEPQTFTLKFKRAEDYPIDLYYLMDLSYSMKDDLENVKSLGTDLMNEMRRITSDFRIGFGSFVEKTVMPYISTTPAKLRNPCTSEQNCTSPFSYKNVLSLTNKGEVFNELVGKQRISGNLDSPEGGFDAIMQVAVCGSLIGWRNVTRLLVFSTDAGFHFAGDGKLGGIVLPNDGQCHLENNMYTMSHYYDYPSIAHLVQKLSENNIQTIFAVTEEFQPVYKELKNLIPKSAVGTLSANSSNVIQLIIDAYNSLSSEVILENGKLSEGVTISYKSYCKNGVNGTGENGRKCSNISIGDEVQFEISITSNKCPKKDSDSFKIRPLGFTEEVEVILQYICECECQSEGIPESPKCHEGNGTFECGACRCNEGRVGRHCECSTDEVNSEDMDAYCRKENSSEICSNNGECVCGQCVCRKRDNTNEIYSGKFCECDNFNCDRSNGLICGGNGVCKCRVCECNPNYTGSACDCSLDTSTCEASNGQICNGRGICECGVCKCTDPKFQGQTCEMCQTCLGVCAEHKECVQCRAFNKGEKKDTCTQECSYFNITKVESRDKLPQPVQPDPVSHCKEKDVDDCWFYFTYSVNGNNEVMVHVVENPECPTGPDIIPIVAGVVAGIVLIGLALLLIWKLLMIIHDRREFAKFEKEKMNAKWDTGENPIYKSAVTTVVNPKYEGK
Integrin beta-1 (Homo sapiens) + Integrin alpha-4 (Homo sapiens), sequence (P13612 whole entry, looked up): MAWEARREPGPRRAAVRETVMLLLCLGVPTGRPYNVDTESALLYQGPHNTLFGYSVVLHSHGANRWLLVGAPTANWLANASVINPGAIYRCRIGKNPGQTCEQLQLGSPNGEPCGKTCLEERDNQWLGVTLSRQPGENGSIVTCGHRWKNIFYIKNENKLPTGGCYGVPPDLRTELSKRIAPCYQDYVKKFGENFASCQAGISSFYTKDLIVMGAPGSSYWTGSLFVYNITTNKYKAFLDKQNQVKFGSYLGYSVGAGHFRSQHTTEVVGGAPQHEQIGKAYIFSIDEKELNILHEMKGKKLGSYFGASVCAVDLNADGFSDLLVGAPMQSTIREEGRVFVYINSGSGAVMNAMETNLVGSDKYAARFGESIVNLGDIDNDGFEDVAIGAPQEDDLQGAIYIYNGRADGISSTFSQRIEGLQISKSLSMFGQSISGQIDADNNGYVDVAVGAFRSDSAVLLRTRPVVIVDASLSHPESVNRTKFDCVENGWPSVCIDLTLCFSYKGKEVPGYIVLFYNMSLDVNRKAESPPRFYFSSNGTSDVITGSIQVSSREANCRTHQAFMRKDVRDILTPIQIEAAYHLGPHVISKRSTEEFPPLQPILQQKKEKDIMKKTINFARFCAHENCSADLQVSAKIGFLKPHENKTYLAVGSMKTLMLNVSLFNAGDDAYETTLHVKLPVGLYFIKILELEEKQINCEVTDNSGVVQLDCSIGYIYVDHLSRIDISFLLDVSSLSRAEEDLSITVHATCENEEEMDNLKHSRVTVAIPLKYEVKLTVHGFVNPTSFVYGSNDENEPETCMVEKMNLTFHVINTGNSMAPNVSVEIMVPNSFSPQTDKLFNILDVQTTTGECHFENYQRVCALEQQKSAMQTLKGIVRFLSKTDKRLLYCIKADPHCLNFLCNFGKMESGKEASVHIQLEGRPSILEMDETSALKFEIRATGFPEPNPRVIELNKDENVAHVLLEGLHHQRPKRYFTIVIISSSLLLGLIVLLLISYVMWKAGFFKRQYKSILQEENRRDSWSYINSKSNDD
AP-2 complex subunit beta (Homo sapiens), sequence (P63010 whole entry, looked up, the tested form may be a part, one chain of several): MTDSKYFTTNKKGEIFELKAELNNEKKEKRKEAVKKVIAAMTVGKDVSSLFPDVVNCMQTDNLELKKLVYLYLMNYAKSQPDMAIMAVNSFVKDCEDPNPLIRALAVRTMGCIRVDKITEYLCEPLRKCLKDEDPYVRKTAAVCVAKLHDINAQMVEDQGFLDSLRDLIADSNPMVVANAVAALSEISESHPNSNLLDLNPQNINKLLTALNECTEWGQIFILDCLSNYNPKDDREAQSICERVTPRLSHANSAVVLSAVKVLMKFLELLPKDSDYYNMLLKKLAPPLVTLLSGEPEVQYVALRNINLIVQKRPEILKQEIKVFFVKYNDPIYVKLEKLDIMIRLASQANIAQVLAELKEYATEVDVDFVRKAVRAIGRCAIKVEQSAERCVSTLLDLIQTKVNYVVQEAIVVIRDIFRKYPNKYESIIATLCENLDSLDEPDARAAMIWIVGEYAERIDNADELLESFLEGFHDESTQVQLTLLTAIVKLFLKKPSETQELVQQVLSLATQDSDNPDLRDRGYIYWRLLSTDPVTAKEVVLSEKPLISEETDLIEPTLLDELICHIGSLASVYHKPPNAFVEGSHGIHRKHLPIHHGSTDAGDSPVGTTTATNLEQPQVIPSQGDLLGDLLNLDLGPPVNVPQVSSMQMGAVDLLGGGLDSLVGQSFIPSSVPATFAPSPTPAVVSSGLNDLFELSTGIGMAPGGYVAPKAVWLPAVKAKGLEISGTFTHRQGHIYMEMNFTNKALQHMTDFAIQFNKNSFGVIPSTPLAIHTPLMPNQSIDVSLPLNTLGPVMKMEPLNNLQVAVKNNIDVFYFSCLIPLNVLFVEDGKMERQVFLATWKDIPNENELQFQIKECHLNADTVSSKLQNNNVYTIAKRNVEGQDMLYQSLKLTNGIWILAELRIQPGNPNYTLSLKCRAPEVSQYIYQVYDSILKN
Beta-adrenergic receptor kinase 1 (Homo sapiens), sequence (P25098 whole entry, looked up): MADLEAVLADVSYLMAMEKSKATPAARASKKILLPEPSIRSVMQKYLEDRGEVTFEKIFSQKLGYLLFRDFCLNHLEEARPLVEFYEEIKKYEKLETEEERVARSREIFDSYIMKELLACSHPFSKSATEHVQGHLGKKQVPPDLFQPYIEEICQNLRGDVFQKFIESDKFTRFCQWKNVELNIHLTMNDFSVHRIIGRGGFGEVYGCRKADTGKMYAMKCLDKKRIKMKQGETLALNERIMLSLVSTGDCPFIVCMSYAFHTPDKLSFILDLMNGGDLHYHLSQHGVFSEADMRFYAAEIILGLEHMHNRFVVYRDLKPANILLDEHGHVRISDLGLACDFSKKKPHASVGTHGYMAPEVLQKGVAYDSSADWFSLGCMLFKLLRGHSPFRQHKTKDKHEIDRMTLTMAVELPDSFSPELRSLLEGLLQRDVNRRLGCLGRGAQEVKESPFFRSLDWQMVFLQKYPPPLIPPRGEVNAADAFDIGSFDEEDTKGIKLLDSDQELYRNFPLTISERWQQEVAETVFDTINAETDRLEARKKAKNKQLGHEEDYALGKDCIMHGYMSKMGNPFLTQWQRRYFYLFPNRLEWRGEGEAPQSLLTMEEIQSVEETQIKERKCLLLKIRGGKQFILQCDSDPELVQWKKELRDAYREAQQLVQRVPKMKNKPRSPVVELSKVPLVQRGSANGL
ATP-binding cassette sub-family B member 6 (Homo sapiens), sequence (Q9NP58 whole entry, looked up): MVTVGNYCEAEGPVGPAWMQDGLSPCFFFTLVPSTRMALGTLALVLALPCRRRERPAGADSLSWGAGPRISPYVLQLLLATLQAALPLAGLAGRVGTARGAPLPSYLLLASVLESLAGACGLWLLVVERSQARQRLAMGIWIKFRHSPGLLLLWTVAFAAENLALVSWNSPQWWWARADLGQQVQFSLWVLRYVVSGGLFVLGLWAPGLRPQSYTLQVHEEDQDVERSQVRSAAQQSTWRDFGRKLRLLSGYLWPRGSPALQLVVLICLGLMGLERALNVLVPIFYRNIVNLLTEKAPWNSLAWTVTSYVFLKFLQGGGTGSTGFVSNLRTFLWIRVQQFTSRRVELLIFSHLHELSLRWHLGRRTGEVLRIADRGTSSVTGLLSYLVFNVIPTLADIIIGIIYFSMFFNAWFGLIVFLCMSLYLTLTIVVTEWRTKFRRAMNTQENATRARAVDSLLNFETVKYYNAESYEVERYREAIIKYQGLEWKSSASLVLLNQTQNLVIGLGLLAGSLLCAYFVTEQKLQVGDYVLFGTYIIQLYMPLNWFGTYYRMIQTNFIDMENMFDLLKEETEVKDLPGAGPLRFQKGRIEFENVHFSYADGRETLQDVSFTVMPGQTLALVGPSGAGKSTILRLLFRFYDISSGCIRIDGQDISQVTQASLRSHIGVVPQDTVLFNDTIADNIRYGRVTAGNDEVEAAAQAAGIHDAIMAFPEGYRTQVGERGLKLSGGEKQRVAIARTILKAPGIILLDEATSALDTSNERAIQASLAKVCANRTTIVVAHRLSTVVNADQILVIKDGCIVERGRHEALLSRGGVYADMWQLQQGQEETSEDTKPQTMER

SMILES | double positive events [1] [%] | vesicle binding response [1] | inhibition [2] | superoxide response (% of plate) [3] | aptamer binding inhibition [4] | inhibition [5] | response [6] | binding (% of control) [7] | efflux inhibition (fraction of control) [8] | inhibition [9] | differentiation response [10]
Cc1ccc2nc3c(cc(C(=O)NCC4CCCO4)c(=N)n3CCCOC(C)C)c(=O)n2c1 (stereo not drawn) | 62.1 | 176% (inactive) | 9.09% (inactive) | 82.4% (inactive) | 0% (inactive) | -3.18% (inactive) | -20.8% (inactive) | 100% (inactive) | 0.33 (inactive) | 14% (inactive) | -24.4% (inactive)
Cc1ccc(OCCSc2ncccn2)c(C)c1 | 49.1 | 186% (inactive) | 3.49% (inactive) | 114% (inactive) | 1% (inactive) | -11.2% (inactive) | 12.3% (inactive) | 98% (inactive) | 0.14 (inactive) | 10% (inactive) | -13.1% (inactive)
O=C(NCC1CCCCN1)c1cc(OCC(F)(F)F)ccc1OCC(F)(F)F (stereo not drawn) | 51.3 | 183% (inactive) | 1.62% (inactive) | 102% (inactive) | -3% (inactive) | -20.4% (inactive) | 0.89% (inactive) | 103% (inactive) | -0.05 (inactive) | 14% (inactive) | -8.27% (inactive)
Nc1ncnc2c1ncn2C1OC(CO)C(O)C1O (stereo not drawn) | 48.3 | 175% (inactive) | -6.77% (inactive) | 102% (inactive) | 3% (inactive) | -4.3% (inactive) | 0.12% (inactive) | 110% (inactive) | -0.01 (inactive) | 5% (inactive) | -18% (inactive)
CC1(C)CC(CC(=O)Nc2nccs2)(c2ccccc2)CCO1 (stereo not drawn) | 51.5 | 182% (inactive) | 4.42% (inactive) | 103% (inactive) | -7% (inactive) | -9.2% (inactive) | 5.11% (inactive) | 96.4% (inactive) | 0.18 (inactive) | 8% (inactive) | 1.41% (inactive)
C[C@]12CCC(=O)C[C@@H]1CC[C@@H]1[C@@H]2CC[C@]2(C)C=CC[C@@H]12 | 51.4 | 201% (inactive) | 5.36% (inactive) | 111% (inactive) | 2% (inactive) | 2.65% (inactive) | 17% (active) | 103% (inactive) | 0.1 (inactive) | 4% (inactive) | 28.9% (inactive)
CN(C)CCN(Cc1cccs1)c1ccccn1 | 52.7 | 165% (inactive) | 13.8% (inactive) | 113% (inactive) | 2% (inactive) | -17.1% (inactive) | 8.75% (inactive) | 101% (inactive) | 0.18 (inactive) | 8% (inactive) | -21.2% (inactive)
Cc1c(CCOC(=O)CC23CC4CC(CC(C)(C4)C2)C3)sc[n+]1Cc1ccc([N+](=O)[O-])cc1 | 59 | 208% (inactive) | 8.15% (inactive) | 98.4% (inactive) | -9% (inactive) | -6.04% (inactive) | 3.23% (inactive) | 108% (inactive) | 1.81 (active) | 6% (inactive) | 0% (inactive)
C[C@@H]1C[C@H]2[C@@H]3C[C@H](F)C4=CC(=O)C=C[C@]4(C)[C@@]3(F)[C@@H](O)C[C@]2(C)[C@@]1(O)C(=O)CO | 55 | 206% (inactive) | 2.56% (inactive) | 92.5% (inactive) | 2% (inactive) | -9.58% (inactive) | 10.1% (inactive) | 103% (inactive) | -0.09 (inactive) | 9% (inactive) | -1.82% (inactive)
COc1ccc(CNC(=O)c2cc3c(=O)n4ccccc4nc3n(Cc3cccnc3)c2=N)cc1 | 60.5 | 131% (inactive) | -2.11% (inactive) | 92.2% (inactive) | -6% (inactive) | -0.26% (inactive) | 3.99% (inactive) | 112% (inactive) | 0.22 (inactive) | 4% (inactive) | -9.89% (inactive)
O=C(O)CCn1c(=S)n(CCC(=O)O)c2ccccc21 | 53.4 | 162% (inactive) | 8.15% (inactive) | 112% (inactive) | 4% (inactive) | 4.52% (inactive) | -0.83% (inactive) | 101% (inactive) | -0.05 (inactive) | 5% (inactive) | -6.66% (inactive)
COc1ccc(-c2c(C)c3ccc(OCC(C)=O)cc3oc2=O)cc1 | 46.6 | 128% (inactive) | 3.49% (inactive) | 113% (inactive) | 6% (inactive) | -9.08% (inactive) | -2.13% (inactive) | 103% (inactive) | -0.05 (inactive) | 9% (inactive) | 3.03% (inactive)
COc1ccc(-c2coc3cc(OC(=O)N4CCOCC4)ccc3c2=O)cc1 | 62.6 | 185% (inactive) | -9.57% (inactive) | 105% (inactive) | -3% (inactive) | -9.14% (inactive) | 4.61% (inactive) | 109% (inactive) | -0.16 (inactive) | 10% (inactive) | 19.2% (inactive)
CN(C)C(=O)C(CCN1CCC(O)(c2ccc(Cl)cc2)CC1)(c1ccccc1)c1ccccc1 | 70.4 | 180% (inactive) | 44% (inactive) | 86.8% (inactive) | 1% (inactive) | 2.98% (inactive) | 6.9% (inactive) | 104% (inactive) | 0.08 (inactive) | 2% (inactive) | -3.02% (inactive)
COc1cc2cc(C(=O)O)n(C)c2c(OC)c1OC | 54.5 | 184% (inactive) | 5.36% (inactive) | 103% (inactive) | -6% (inactive) | 17.7% (inactive) | -19.4% (inactive) | 106% (inactive) | -0.01 (inactive) | 2% (inactive) | -3.43% (inactive)
CC1(C)CC(=O)c2cc(O)ccc2O1 | 61 | 199% (inactive) | 13.8% (inactive) | 95.8% (inactive) | 3% (inactive) | 10.6% (inactive) | -2.03% (inactive) | 107% (inactive) | -0.01 (inactive) | 11% (inactive) | -13.1% (inactive)
COC(=O)c1[nH]c2ccc(F)cc2c1NC(=O)C1=COCCO1 | 55.5 | 252% (inactive) | -3.04% (inactive) | 89.2% (inactive) | 1% (inactive) | 1.47% (inactive) | -2.26% (inactive) | 92.8% (inactive) | -0.01 (inactive) | 7% (inactive) | 45% (inactive)
O=C(NC(CO)Cc1ccc([N+](=O)[O-])cc1)C(Cl)Cl (stereo not drawn) | 57.3 | 146% (inactive) | -11.4% (inactive) | 100% (inactive) | 15% (inactive) | 0.05% (inactive) | 0.32% (inactive) | 100% (inactive) | -0.24 (inactive) | 14% (inactive) | -24.4% (inactive)
C(=C/c1nccc2c1[nH]c1ccccc12)/c1ccc2c(c1)OCO2 | 58.5 | 170% (inactive) | -239% (inactive) | 93.4% (inactive) | -1% (inactive) | 23.3% (inactive) | 1.54% (inactive) | 144% (inactive) | -0.35 (inactive) | 8% (inactive) | -18% (inactive)
O=C(O)c1cc(-c2ccccc2)nc2ccccc12 | 62 | 151% (inactive) | 23.1% (inactive) | 98.3% (inactive) | 4% (inactive) | 27.6% (inactive) | -5.56% (inactive) | 96.2% (inactive) | 0.1 (inactive) | -2% (inactive) | 6.26% (inactive)
Oc1[nH]c2ccccc2c1N=Nc1ccccc1 | 49.4 | 168% (inactive) | 9.09% (inactive) | 104% (inactive) | 3% (inactive) | -8.96% (inactive) | -2.64% (inactive) | 103% (inactive) | -0.35 (inactive) | 10% (inactive) | -8.27% (inactive)
CC[C@H](CO)NCCN[C@H](CC)CO | 56.6 | 193% (inactive) | -2.11% (inactive) | 112% (inactive) | -2% (inactive) | -14.5% (inactive) | 2.83% (inactive) | 112% (inactive) | 0.06 (inactive) | 12% (inactive) | -19.6% (inactive)
CC(=O)N=c1sc(S(N)(=O)=O)nn1C | 48.1 | 166% (inactive) | -9.57% (inactive) | 97% (inactive) | 4% (inactive) | -6.47% (inactive) | -25.8% (inactive) | 99.6% (inactive) | -0.01 (inactive) | 8% (inactive) | 11.1% (inactive)
CC12CCC(C(=O)Nc3ccccc3Br)(C/C1=N\O)C2(C)C (stereo not drawn) | 58.3 | 154% (inactive) | -6.77% (inactive) | 92.2% (inactive) | 3% (inactive) | -0.26% (inactive) | 2.28% (inactive) | 96% (inactive) | -0.12 (inactive) | 9% (inactive) | -9.89% (inactive)
O=C1CC(c2ccc(F)cc2)Cc2nc(NCC3CCCO3)ncc21 (stereo not drawn) | 55.2 | 192% (inactive) | 6.29% (inactive) | 99.1% (inactive) | 3% (inactive) | -9.45% (inactive) | -2.69% (inactive) | 99.8% (inactive) | -0.12 (inactive) | 7% (inactive) | 38.5% (inactive)
COc1c2occc2c(OC)c2c(=O)cc(C(F)(F)C(F)(F)F)oc12 | 50 | 156% (inactive) | 3.49% (inactive) | 123% (inactive) | 2% (inactive) | -6.1% (inactive) | -16% (inactive) | 103% (inactive) | 0.03 (inactive) | 9% (inactive) | -16.4% (inactive)
Cc1ccc2[nH]c3c(=O)n(CCCN4CCN(C)CC4)cnc3c2c1 | 60.7 | 195% (inactive) | 7.22% (inactive) | 99.9% (inactive) | 4% (inactive) | 24.8% (inactive) | -6.94% (inactive) | 99.3% (inactive) | -0.2 (inactive) | 12% (inactive) | 30.5% (inactive)
Cc1ncc(C(=O)O)c(C(=O)O)c1N | 52.2 | 184% (inactive) | 4.42% (inactive) | 110% (inactive) | 2% (inactive) | -2.62% (inactive) | -3.73% (inactive) | 100% (inactive) | -0.09 (inactive) | 8% (inactive) | -14.7% (inactive)
